{"source": "PubChem BioAssay (Tox21)", "note": "Inconclusive results are not listed. Entries that show only a call come without a potency. Active and inactive are the calls of the source. The call rests on the fitted dose curve; in most records, active means well fitted cell-killing curve with a large enough effect in the repeat runs; inconclusive means weak or mixed curves, or effect the other way; inactive means flat fitted curve, though single readings scatter."}
{"assay": "qHTS RealTime-Glo MT Cell Viability Assay in HepG2 cells - 0 hour (AID 1224889); further: nearly all actives have a fitted effect of over 50% in size", "details": "RealTime-Glo luminescence; series mostly up to 76.8 µM", "in_short": "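HepG2 cells were seeded at 600 cells/well together with NanoLuc luciferase and a cell-permeant prosubstrate, preincubated 5 h at 37 C/5% CO2, then pin-dosed with compounds in DMSO. Nonlytic luminescence from viable cells was read at each time point.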"}
{"smiles": "c1ccc(CNc2ncnc3c2ncn3C2CCCCO2)cc1", "note": "(stereo not drawn)", "Potency": "inactive"}
{"smiles": "CC(C)(C)C1(CCc2ccc(Cl)cc2)CO1", "note": "(stereo not drawn)", "Potency": "inactive"}
{"smiles": "O=C1OC[C@H](Cc2cccc(O)c2)[C@H]1Cc1cccc(O)c1", "Potency": "inactive"}
{"smiles": "Nc1ccc(NC(=O)c2ccc(N)cc2)cc1", "Potency": "inactive"}
{"smiles": "O=C(O)CCCc1c[nH]c2ccccc12", "Potency": "inactive"}
{"smiles": "CC[C@@H](CO)NCCN[C@@H](CC)CO", "Potency": "inactive"}
{"smiles": "CC(C)(C)C(O)/C=C/c1ccc2c(c1)OCO2", "note": "(stereo not drawn)", "Potency": "inactive"}
{"smiles": "C/C(C=O)=C\\c1ccccc1", "Potency": "inactive"}
{"smiles": "CCO[Si](C)(CCCOCC1CO1)OCC", "note": "(stereo not drawn)", "Potency": "inactive"}
{"smiles": "ClC1=C(Cl)C1(Cl)Cl", "Potency": "inactive"}
{"smiles": "Nc1c(Cl)cc(Cl)cc1[N+](=O)[O-]", "Potency": "inactive"}
{"smiles": "COc1ccc(-c2cc(C(F)F)nn2-c2ccc(S(N)(=O)=O)cc2)cc1F", "Potency": "inactive"}
{"smiles": "COC(=O)Nc1nc2ccc(C(=O)C3CC3)cc2[nH]1", "Potency": "inactive"}
{"smiles": "CCCCCCCC/C=C/C(=O)O", "Potency": "inactive"}
{"smiles": "CC(=O)N[C@@H](Cc1ccc(O)cc1)C(=O)O", "Potency": "inactive"}
{"smiles": "Cc1ccc(Nc2c(F)cccc2Cl)c(CC(=O)O)c1", "Potency": "inactive"}
{"smiles": "C=Cc1ccc(OC(C)=O)cc1", "Potency": "inactive"}
{"smiles": "CCCOC(=O)c1c(Cl)c(Cl)c(Cl)c(Cl)c1C(=O)OCCC", "Potency": "inactive"}
{"smiles": "COc1ccc(/C=C/C(=O)c2ccc(OC)cc2OC)cc1", "Potency": "inactive"}
{"smiles": "Nc1ccc(N=Nc2ccc(N)cc2)cc1", "Potency": "inactive"}
{"smiles": "CC1=C2[C@@H]([C@H](C)CC[C@H]2/C=C(\\C)C(=O)O)[C@H](O)C1", "Potency": "inactive"}
{"smiles": "CNCc1ccc(NC(=O)c2c[nH]c3c2C(=O)CCC3)cc1", "Potency": "inactive"}
{"smiles": "O=C1CC[C@@H](C(=O)O)N1", "Potency": "inactive"}
